Measurements: PMC4552634, “A New Set of Chemical Starting Points with Plasmodium falciparum Transmission-Blocking Potential for Antimalarial Drug Discovery” (PLoS ONE, 2015)
The campaign covered roughly 13,000 compounds. About 3,200 (25%) showed an effect of 50% or more. The list shows a part of the results.

System: P. falciparum stage V gametocytes
Set-up: BacTiter-Glo ATP luminescence viability of purified stage V gametocytes in 384-well plates, per cent inhibition versus DMSO
Conditions: 48 h, 5 µM; inhibitor

Structure (SMILES) | % Inhibition
Cc1cccc2[nH]c(-c3ccc(-c4cccc(CNCc5cccc(N)c5)c4)cc3)nc12 [TCMDC-132934] | 83.13%
Cc1cc(C(F)(F)F)nn1-c1ccc(NC(=O)c2ccco2)cc1 [TCMDC-124896] | 9.865%
CNCCNCc1cccc(-c2cccc(-c3nc4c(C)cccc4[nH]3)c2)c1 [TCMDC-132825] | 101.1%
CC(C)c1ccc(CN2CCCCC(NC(=O)c3cc(-c4ccccc4Cl)cs3)C2)cc1 (stereo not shown) [TCMDC-134464] | -27.61%
CN1CCN(CCCN(Cc2csc(-c3ccc(CNCc4ccccc4)cc3)n2)S(=O)(=O)c2cccc3cccnc23)CC1 [TCMDC-141598] | 96.08%
CC(C)Cn1cc(C2CCN(CCN3CCC(CNC(=O)c4ccc(NC(=O)c5cc(Cl)cc(Cl)c5)cc4)CC3)CC2)c2ccccc21 [TCMDC-138868] | 108.5%
COc1cc(Cc2cnc(N)nc2N)ccc1OCc1csc(-c2ccc(Cl)cc2)n1 [TCMDC-138680] | 16.88%
Cc1ccc(S(=O)(=O)NC2CCN(CCNC(=O)Nc3cc(C)nc4ccccc34)C2)cc1 (stereo not drawn) [TCMDC-136143] | 91.8%
O=C(Nc1ccc(Cn2ncc(N3CCCNCC3)c(Cl)c2=O)cc1)Nc1cc(Cl)cc(Cl)c1 [TCMDC-133326] | -9.301%
COc1cc2nc(-c3ccccc3)nc(N3CCN(C(=O)c4ccco4)CC3)c2cc1OC [TCMDC-125059] | -9.427%
Cc1cc(C2CCN(CCCCNC(=O)c3ccc(-c4ccc(C#N)cc4)cc3)CC2)c(C)cc1O [TCMDC-138817] | -58.22%
Cc1ccc2[nH]c(C3CCCNC3)c(-c3ccncc3)c2c1 (stereo not drawn) [TCMDC-134505] | 76.33%
O=C(/C=C/c1ccc(Cl)c(Cl)c1)NCCCCCN1CCC(CCCNC(=O)Nc2ccc(C(F)(F)F)cc2)CC1 [TCMDC-139514] | 102.3%
Cc1cc(=O)c(-c2ccc(OCCSc3ccc(C(F)(F)F)cn3)cc2)c(C)[nH]1 [TCMDC-135289] | 67.89%
Cn1nccc1C(=O)NCCNCc1ccc(-c2ccc(-c3nc4cc(F)ccc4[nH]3)cc2)cc1.O=C(O)C(F)(F)F [TCMDC-133012] | -30.72%
CCCCCCNC(=O)C1Cc2c([nH]c3ccc(Br)cc23)C2(CCN(CCc3ccccc3)CC2)N1 (stereo not shown) [TCMDC-141182] | -10.63%
COc1cc(CN2CCN(c3ccnc(N(C)C4CCN(C)CC4)n3)CC2)cc(Cl)c1O [TCMDC-125096] | -14.35%
CS(=O)(=O)NCCCNCc1cccc(-c2ccc(-c3nc4cc(C(F)(F)F)ccc4[nH]3)s2)c1.O=C(O)C(F)(F)F [TCMDC-133083] | -25.93%
CC(C)NCc1cccc(-c2ccc(-c3nc4ccc(C(F)(F)F)cc4[nH]3)cc2)c1 [TCMDC-132742] | -56.16%
CN(C(=O)/C=C/c1c(Cl)cccc1Cl)C1CCN(CCCCCNC(=O)/C=C/c2ccc(Cl)c(Cl)c2)CC1 [TCMDC-139995] | -22.04%
Cc1cc(CN2CC[C@H](NC(=O)c3ccc(Cl)c(Cl)c3)C2)ccc1OC1CCN(C)C1 (stereo partly shown) [TCMDC-140281] | 32.63%
COc1ccc2nc(C)cc(NN=Cc3ccc([N+](=O)[O-])o3)c2c1 [TCMDC-142036] | 11.78%

Structure (SMILES) | % Inhibition
O=C(CCCCCNC(=O)c1ccc(O)c(-c2ccc(Cl)c(Cl)c2)c1)NCc1cccc2ccccc12 [TCMDC-140875] | 8.372%
CC(C)Cc1cn(-c2nc(-c3nc4ccccc4[nH]3)cs2)c2cc(Cl)ccc12 [TCMDC-132300] | -85.76%
Cc1cc(N2CCCC2)nc(Nc2ccc(NC(=O)C(C)C)cc2)n1 [TCMDC-124970] | -2.67%
CCC(C)(C)c1ccc(OCC(O)CN2CCCCC2)c(C(C)(C)CC)c1 (stereo not shown) [TCMDC-123833] | 2.758%
Cc1nc(N)nc(N)c1OCCCOc1ccccc1Br [TCMDC-131364] | -0.5645%
COc1cc(C=CC(=O)N2CCC(CN3CCC(c4c[nH]c5ccccc45)CC3)CC2)cc(OC)c1 [TCMDC-139945] | -6.368%
COc1ccc2ncc(F)c(CCN3CCC(CNCc4cccc5c4OCO5)CC3)c2n1 [TCMDC-135851] | -2.329%
Cc1cc(CN2CC[C@H](NC(=O)c3ccc(Cl)c(Cl)c3)C2)ccc1OCCN1CCCC1 [TCMDC-140279] | -2.29%
CNCCNCc1ccc(-c2ccc(-c3nc4ccc(C(F)(F)F)cc4[nH]3)s2)cc1 [TCMDC-132838] | 66.7%
COc1ccc(NC(=O)NC2CCN(CCCCCNC(=O)/C=C/c3ccc(Cl)c(Cl)c3)C2)c(OC)c1 (stereo not shown) [TCMDC-139525] | 95.6%
COc1ccc2c(c1)Sc1ccccc1C(N1CCN(CCO)CC1)C2 (stereo not drawn) [TCMDC-139028] | -3.41%
COc1cc2nccc(Nc3ccc(NC(=O)c4ccc(C)cc4)c(O)c3)c2cc1OC.Cl [TCMDC-138197] | 20.08%
O=C(Nc1cc(Cl)cc(Cl)c1)Nc1ccnc2ccccc12 [TCMDC-139375] | 74.86%
Cc1nccn1Cc1cc(C(C)(C)C)c(O)c(C(C)(C)C)c1 [TCMDC-131329] | -8.756%
CC(C)CCn1c(Sc2ccc(C#N)c([N+](=O)[O-])c2)nnc1-c1ccccc1Cl [TCMDC-135615] | 17.65%
CN(C)c1ccc(/C=C2\S/C(=N\c3ccccc3)N(c3ccccc3)C2=O)cc1[N+](=O)[O-] [TCMDC-124086] | -8.825%
COc1cc(C(=O)NC2CC(C)(C)N(C)C(C)(C)C2)ccc1-c1cc2cc(Cl)c(Cl)cc2[nH]1 [TCMDC-139227] | 47.65%
OCCN1CCN(Cc2cccc(-c3cccc(-c4nc5ccc(F)cc5[nH]4)c3)c2)CC1 [TCMDC-133035] | -22.3%
Cc1cccc2nc(-c3cccc(-c4ccc(CNCCNC(=O)c5ccnn5C)cc4)c3)[nH]c12.O=C(O)C(F)(F)F [TCMDC-133007] | 31.89%
O=C(NC1CCC(CN2CCC(c3c[nH]c4ccccc34)CC2)CC1)c1cc2ccccc2o1 (stereo not shown) [TCMDC-139764] | 94.95%
CCOc1ccc2ccccc2c1C(=O)Nc1cc(C)nn1-c1nc(C)cc(=O)[nH]1 [TCMDC-124946] | -19.22%
